Laboratory results taken from PubChem BioAssay.
Calls of active or inactive are those of the source.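 Rule for the calls: active = compounds killing one labelled cell type while sparing the other, by normalised counts and ratio limits, not self-fluorescent; inactive = the rest.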

Test: EMT-state selective cytotoxicity in co-culture – imaging, PC-3E GFP, TEM4-18 mCherry, primary screen (AID 1345086);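 note: cells exposed to compound for 72 h before imaging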;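 for red/green cell ratio (normalised): normalised mesenchymal count divided by normalised epithelial count so high means epithelial killing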
Settings: PC-3E GFP / TEM4-18 mCherry co-culture, imaging cell counts; at 1 µM; actives lie on both sides
For `CC(CO)NC(=O)C1C=C2c3cccc4[nH]cc(c34)C[C@H]2N(C)C1` (some centres not stated), the red/green cell ratio (normalised) was 1.15 (inactive).
With `C[C@]12CCC(=O)C=C1C=CC1C2CC[C@@]2(C)C1CC[C@@]2(O)CCC(=O)O` (some centres not stated) the red/green cell ratio (normalised) was 1.24 (inactive).
For `O=c1c(O)c(-c2ccc(O)c(O)c2)oc2c(O)c(O)cc(O)c12`, the red/green cell ratio (normalised) was 1.09 (inactive).
With `CC[C@@]1(O)C[C@H](O[C@H]2C[C@H](N(C)C)[C@H](O)[C@H](C)O2)c2c(cc3c(c2O)C(=O)c2c(O)ccc(O)c2C3=O)[C@H]1C(=O)OC` the red/green cell ratio (normalised) was 0.85 (inactive).
With `N#CC(O[C@@H]1O[C@H](CO[C@@H]2O[C@H](CO)[C@@H](O)[C@H](O)[C@H]2O)[C@@H](O)[C@H](O)[C@H]1O)c1ccccc1` (some centres not stated) the red/green cell ratio (normalised) was 1 (inactive).
In the case of `Nc1ncn[nH]1`, the red/green cell ratio (normalised) is reported as 1.3 (inactive).
In the case of `CN1C2C[C@H](OC(=O)[C@H](CO)c3ccccc3)C[C@H]1[C@@H](O)C2`, the red/green cell ratio (normalised) is reported as 0.94 (inactive).
For `Oc1ccc2c3c1OC1[C@@H](O)CC[C@@]4(O)[C@@H](C2)N(CC2CCC2)CC[C@]314` (some centres not stated), the red/green cell ratio (normalised) was 0.87 (inactive).
In the case of `C=C[C@H]1CN2CC[C@H]1C[C@@H]2[C@H](O)c1ccnc2ccccc12`, the red/green cell ratio (normalised) is reported as 1.26 (inactive).

Same assay, conditions: PC-3E GFP / TEM4-18 mCherry co-culture, imaging cell counts; at 1 µM; actives lie on both sides; counts scaled to control wells, 1 = unselective
In the case of `CC1CC[C@]2(NC1)O[C@H]1CC3C4CC[C@H]5C[C@@H](O)CC[C@]5(C)C4CC[C@]3(C)[C@H]1[C@@H]2C` (some centres not stated), the red/green cell ratio (normalised) is reported as 0.81 (inactive).
With `CC(=O)OC1CC[C@@]2(C)C(CCC3C2CC[C@]2(C)C(C4=CC(=O)OC4)C(OC(C)=O)CC32O)C1` (some centres not stated) the red/green cell ratio (normalised) was 0.21 (inactive).
In the case of `CN(CCC(N)CC(=O)N[C@H]1C=CC(n2ccc(N)nc2=O)O[C@@H]1C(=O)O)C(=N)N` (some centres not stated), the red/green cell ratio (normalised) is reported as 0.77 (inactive).

Same assay, conditions: PC-3E GFP / TEM4-18 mCherry co-culture, imaging cell counts; measured here: epithelial PC-3E GFP cell survival; at 1 µM
For `O=C1CC[C@@]2(O)[C@H]3Cc4ccc(O)c5c4C2(CCN3CC2CC2)[C@H]1O5`, the normalised cell number was 1.01.
In the case of `C=C[C@H]1CN2CC[C@H]1C[C@@H]2[C@@H](OC(=O)OCC)c1ccnc2ccc(OC)cc12`, the normalised cell number is reported as 0.67.
`CC1(C)C(=O)C=C[C@@]2(C)C1=C(O)C(=O)[C@]1(C)C2CC[C@@]2(C)[C@H](c3ccoc3)C[C@H]3O[C@]321` (some centres not stated) showed a normalised cell number of 0.97.
`COc1cccc([C@]2(O)CCCC[C@H]2CN(C)C)c1` gave a normalised cell number of 1.13.
With `CC1CC[C@]2(NC1)O[C@H]1CC3C4CC[C@H]5C[C@@H](O)CC[C@]5(C)C4CC[C@]3(C)[C@H]1[C@@H]2C` (some centres not stated) the normalised cell number was 1.1.
For `CC(=O)O[C@H]1C[C@@H](OC(C)=O)C(C)(C)C2C[C@@H](OC(C)=O)[C@]3(C)C(CC[C@@]4(C)[C@H](c5ccoc5)C(=O)[C@H]5O[C@]543)[C@]21C` (some centres not stated), the normalised cell number was 1.08.
For `NC1C[C@H]1c1ccccc1` (some centres not stated), the normalised cell number was 0.99.
For `CC1(C)C(=O)C=C[C@@]2(C)C1C[C@@H](O)[C@]1(C)C2CC[C@@]2(C)[C@H](c3ccoc3)OC(=O)[C@H]3O[C@]321` (some centres not stated), the normalised cell number was 0.88.
With `COC[C@]12CN(C=O)C3[C@@H]4[C@H](OC)C1[C@]3(C1CC3(O)C(OC)C(O)C4(OC(C)=O)C1C3OC(=O)c1ccccc1)[C@@H](OC)C[C@H]2O` (some centres not stated) the normalised cell number was 1.06.
With `CNC(C)[C@H](O)c1ccccc1` (some centres not stated) the normalised cell number was 0.95.
`C[C@@H]1O[C@@H](O[C@H]2C[C@@H](O)[C@]3(CO)C4C(CC[C@]3(O)C2)[C@@]2(O)CC[C@H](C3=CC(=O)OC3)[C@@]2(C)C[C@H]4O)[C@H](O)[C@H](O)[C@H]1O` (some centres not stated) gave a normalised cell number of 0.14.
For `CC(C)C[C@@H](CN)CC(=O)O`, the normalised cell number was 1.2.
`CC1[C@H](C)OC(=O)CC(O)CC(O)CC(O)CCC(O)C(O)C[C@]2(O)CC(O)C(C(=O)O)C(CC(OC3O[C@H](C)[C@@H](O)[C@H](N)[C@@H]3O)/C=C/C=C/C=C/C=C/CC/C=C/C=C/[C@H](C)[C@H]1O)O2` (some centres not stated) gave a normalised cell number of 0.98.
Work on `C[N+](C)(C)CC(=O)[O-]` yielded a normalised cell number of 1.09.
For `COc1cc2c(cc1OC)[C@@H]1C(=O)c3ccc4c(c3O[C@@H]1CO2)CC(C(C)C)O4` (some centres not stated), the normalised cell number was 0.56.
Compound `C#CC1(O)CCC2C3CCC4=CC(=O)CCC4(C)C3CCC21C` (configuration not stated) has a normalised cell number of 1.21.
In the case of `CCC(=O)O[C@H]1CCC2C3CCC4=CC(=O)CC[C@]4(C)C3CC[C@@]21C` (some centres not stated), the normalised cell number is reported as 1.23.
`C[C@@H]1CC[C@@]2(OC1)OC1C(O)C3C4CC[C@H]5C[C@H](O[C@@H]6O[C@H](CO)[C@H](O[C@@H]7O[C@H](CO)[C@@H](O)[C@H](O[C@@H]8OC[C@@H](O)[C@H](O)[C@H]8O)[C@H]7O[C@@H]7O[C@H](CO)[C@H](O)[C@H](O[C@@H]8O[C@H](CO)[C@@H](O)[C@H](O)[C@H]8O)[C@H]7O)[C@H](O)[C@H]6O)[C@H](O)C[C@]5(C)C4CC[C@]3(C)C1[C@@H]2C` (some centres not stated) gave a normalised cell number of 0.9.
For `CCN1C[C@@]2(COC)C3[C@@H](OC)[C@H]4[C@@H]1[C@]3(C(OC)C[C@H]2O)C1C[C@@]2(O)[C@H](OC(=O)c3ccccc3)C1[C@]4(OC(C)=O)[C@@H](O)[C@@H]2OC` (some centres not stated), the normalised cell number was 1.01.
With `CC(=O)O[C@@H]1CC2C(C)(C)C(=O)C=C[C@]2(C)C2CC[C@]3(C)C(=CC(=O)O[C@H]3c3ccoc3)[C@@]21C` (some centres not stated) the normalised cell number was 0.98.
`CC(=O)OC1CC[C@@]2(C)C(CCC3C2CC[C@]2(C)C(C4=CC(=O)OC4)C(OC(C)=O)CC32O)C1` (some centres not stated) showed a normalised cell number of 0.16.
Work on `C[C@@H]1CC(Cl)CC[C@H]1C(=O)OC(C)(C)C` (some centres not stated) yielded a normalised cell number of 1.09.
`O=C1C=CC(=O)c2ccccc21` showed a normalised cell number of 1.25.
Compound `C=CCN1CC[C@]23c4c5ccc(O)c4OC2C(=O)CC[C@@]3(O)[C@H]1C5` (some centres not stated) has a normalised cell number of 1.09.
With `CC1=CC(=O)c2c(O)cccc2C1=O` the normalised cell number was 0.08.
For `CC1OC(=O)[C@@H](C(C)C)NC(=O)C(C(C)C)OC(=O)[C@H](C(C)C)NC(=O)C(C)OC(=O)[C@@H](C(C)C)NC(=O)C(C(C)C)OC(=O)[C@H](C(C)C)NC(=O)C(C)OC(=O)[C@@H](C(C)C)NC(=O)C(C(C)C)OC(=O)[C@H](C(C)C)NC1=O` (some centres not stated), the normalised cell number was 0.32.
`C=C1CC2C(CC[C@]3(C)C(=O)CCC23)[C@@]2(C)C=CC(=O)C=C12` (some centres not stated) showed a normalised cell number of 1.01.
Work on `C=C(C)C1Cc2c(ccc3c(=O)c4c(oc23)COc2cc(OC)c(OC)cc2-4)O1` (configuration not stated) yielded a normalised cell number of 0.94.
In the case of `O=C(NC(=O)c1c(F)cccc1F)Nc1ccc(Cl)cc1`, the normalised cell number is reported as 0.99.
With `CC(=O)O[C@H]1C(=O)[C@@]2(C)C([C@H](OC(=O)c3ccccc3)[C@]3(O)C[C@H](O)C(C)=C1C3(C)C)[C@]1(OC(C)=O)CO[C@@H]1C[C@@H]2O` (some centres not stated) the normalised cell number was 0.99.
`CC(CO)NC(=O)C1C=C2c3cccc4[nH]cc(c34)C[C@H]2N(C)C1` (some centres not stated) showed a normalised cell number of 0.77.
For `C[C@]12CCC(=O)C=C1C=CC1C2CC[C@@]2(C)C1CC[C@@]2(O)CCC(=O)O` (some centres not stated), the normalised cell number was 0.95.
For `O=c1c(O)c(-c2ccc(O)c(O)c2)oc2c(O)c(O)cc(O)c12`, the normalised cell number was 0.84.
Work on `CC[C@@]1(O)C[C@H](O[C@H]2C[C@H](N(C)C)[C@H](O)[C@H](C)O2)c2c(cc3c(c2O)C(=O)c2c(O)ccc(O)c2C3=O)[C@H]1C(=O)OC` yielded a normalised cell number of 1.07.
With `N#CC(O[C@@H]1O[C@H](CO[C@@H]2O[C@H](CO)[C@@H](O)[C@H](O)[C@H]2O)[C@@H](O)[C@H](O)[C@H]1O)c1ccccc1` (some centres not stated) the normalised cell number was 0.94.
In the case of `CN(CCC(N)CC(=O)N[C@H]1C=CC(n2ccc(N)nc2=O)O[C@@H]1C(=O)O)C(=N)N` (some centres not stated), the normalised cell number is reported as 1.2.
`Nc1ncn[nH]1` gave a normalised cell number of 0.82.
Work on `CN1C2C[C@H](OC(=O)[C@H](CO)c3ccccc3)C[C@H]1[C@@H](O)C2` yielded a normalised cell number of 1.1.
Work on `Oc1ccc2c3c1OC1[C@@H](O)CC[C@@]4(O)[C@@H](C2)N(CC2CCC2)CC[C@]314` (some centres not stated) yielded a normalised cell number of 1.11.
`C=C[C@H]1CN2CC[C@H]1C[C@@H]2[C@H](O)c1ccnc2ccccc12` showed a normalised cell number of 0.87.
